High-throughput results (PubChem)
In the library only some 0.93% were active in any assay of this set; here they are far more common.
MEP2-GFP yeast = alters MEP2-GFP fluorescence in TOR pathway yeast screen | S. cerevisiae MEP2-GFP strain, flow cytometry GFP, 3 h; 100% = DMSO control level | hit rate 0.51% among 330,000 | GFP response vs DMSO, % at 10 µM;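 active = GFP response versus DMSO above a set limit, roughly screen mean plus 3 SD, cut at about 180% in these data; inconclusive = fewer than 70 cells counted for a yeast strain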;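 also: median GFP fluorescence of the barcode-gated MEP2-GFP cells per well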
CIT2-GFP yeast = yeast TOR pathway CIT2-GFP modulation; S. cerevisiae CIT2-GFP strain, flow cytometry, 3 h; 100 means same as DMSO wells; GFP response vs DMSO, % at 10 µM; hit rate 0.065% among 320,000; AID 2029;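 active = GFP response relative to DMSO above a set limit, near the screen mean plus 3 SD, cut at about 150% in these data; inconclusive = Fewer than 70 cells measured for a yeast strain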;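 also: ratio of well median GFP fluorescence to mean of DMSO wells on the plate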
RPL19A TOR yeast = modulators of TOR pathway RPL19A-GFP in S. cerevisiae; S. cerevisiae RPL19A-GFP strain, flow cytometry, 3 h; stronger effect = lower value; percent response vs DMSO, % at 10 µM; hit rate 0.3% among 330,000;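 active = percent response vs DMSO below 50%; inconclusive = fewer than 70 events counted for the yeast strain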;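 also: median channel GFP fluorescence of the barcoded RPL19A-GFP strain; lower means less RPL19A-GFP as with rapamycin TOR inhibition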
LAP4-GFP MLPCN = yeast TOR pathway LAP4-GFP modulation; S. cerevisiae LAP4-GFP multiplex, flow cytometry GFP, 3 h; median GFP as percent of DMSO wells; AID 2023; hit rate 0.34% among 320,000; GFP response vs DMSO, % at 10 µM;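 active = GFP response vs DMSO above a set limit, about the screen mean plus 3 SD, cut at about 150% in these data; inconclusive = under 70 cell events counted for the yeast strain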
AGP1-GFP MLPCN = modulators of TOR pathway AGP1-GFP in S. cerevisiae | S. cerevisiae AGP1-GFP multiplex flow cytometry, 3 h; GFP as percent of DMSO wells | GFP response vs DMSO, % at 10 µM | hit rate 0.02% among 320,000 | AID 2066;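 active = GFP response relative to DMSO above a set limit, near screen average plus 3 SD, cut at about 150% in these data; inconclusive = fewer than 70 cells counted for the yeast strain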;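 also: median GFP channel fluorescence of the gated AGP1 strain per well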
Of the large screens only hits and unclear results are named; the others gave an inactive call; [ ] = dose if it differs, or a comment.

CCOc1ccc(S(=O)(=O)NCC2CCCO2)c2ccccc12 (stereo not given)	CIT2-GFP yeast inconclusive, RPL19A TOR yeast 46.9[may fluoresce violet]
CCOC(=O)C1=C(Cc2ccc(Cl)cc2)C(=O)c2ccccc2C1=O	LAP4-GFP MLPCN 189.7
CCOc1ccc(CSCCNC(=S)Nc2ccc(OC)cc2)cc1	MEP2-GFP yeast 192.9[may fluoresce violet], CIT2-GFP yeast inconclusive, RPL19A TOR yeast 30.8[may fluoresce violet], AGP1-GFP MLPCN inconclusive
COc1ccccc1NC(=O)Cc1nnc(SCC(=O)NC2CCCCC2)n1C	none
Cc1cc(C)c2c(N)c3cccc(C)c3nc2n1	MEP2-GFP yeast 322[may fluoresce violet], CIT2-GFP yeast inconclusive
COC(=O)n1c(=S)oc2cc(Cl)ccc21	LAP4-GFP MLPCN 158.9
COc1ccccc1NC(=O)CCCCCN1C(=O)c2cccc([N+](=O)[O-])c2C1=O	none
Cc1ccc(-c2onc3ccc(C4(C)OCCO4)cc23)cc1	MEP2-GFP yeast 217[may fluoresce violet], CIT2-GFP yeast inconclusive, RPL19A TOR yeast 46[may fluoresce violet], AGP1-GFP MLPCN inconclusive
COc1ccc(C(=O)O/N=C2\C(=O)N(C)c3ccccc32)cc1	none
CC(=O)Oc1ccc(/C=C(\NC(=O)c2ccco2)C(=O)Nc2ccc(C(C)=O)cc2)cc1	MEP2-GFP yeast 532.3[may fluoresce violet], CIT2-GFP yeast inconclusive
COc1ccc(CCC(=O)Nc2cccc(S(=O)(=O)N(C)C)c2)cc1OC	none
Cc1cc(C(=O)Cn2nc(C(=O)O)c3ccccc3c2=O)c(C)n1-c1ccc(F)cc1	none
COc1cccc(CNS(=O)(=O)/C=C/c2ccc3c(c2)OCO3)c1	MEP2-GFP yeast 175.6[may fluoresce violet], CIT2-GFP yeast inconclusive, AGP1-GFP MLPCN inconclusive
C#CCOCCOCCOCCNc1nc(N2CCN(C(=O)CCCCCCCCCCNC(=O)[C@H]([C@@H](C)CC)n3cc(CCCCCN)nn3)CC2)nc(N2CCN(C(=O)CCCCCCCCCCNC(=O)[C@H]([C@@H](C)CC)n3cc(CCCCN=C(N)N)nn3)CC2)n1	none
CCOc1cc(C(=S)N2CCCCC2)ccc1OS(=O)(=O)c1ccc(Br)cc1	none
CCCn1c(=O)[nH]c(=O)c2c1nc(-c1cc([N+](=O)[O-])ccc1Cl)n2CCOC	none
CCOc1cc(C(=S)N2CCCCC2)ccc1OS(=O)(=O)c1ccc(Cl)cc1	LAP4-GFP MLPCN 208.6
CCc1ccc(C2=NN(c3ccc(S(N)(=O)=O)cc3)C(c3ccc(F)cc3)C2)cc1 (stereo not given)	MEP2-GFP yeast 202[may fluoresce violet], CIT2-GFP yeast inconclusive (no result: AGP1-GFP MLPCN)
COc1ccc(/C=C2\Sc3ccc(C(=O)N4CCc5ccccc5C4)cc3N(C)C2=O)cc1	MEP2-GFP yeast 218
CC(OC(=O)CN1C(=O)c2ccccc2C1=O)C(=O)NC1CCCCC1C (stereo not given)	none
CCCCNC(=O)n1c(SC)nc2ccccc21	MEP2-GFP yeast 379[may fluoresce violet], CIT2-GFP yeast inconclusive
COc1ccc(Cc2nc3ccccc3c(=O)n2N)cc1OC	none
Cc1ccc(S(=O)(=O)c2cc3c(=O)n4ccccc4nc3n(CCc3ccccc3)c2=N)cc1	MEP2-GFP yeast 217.0[may fluoresce violet], CIT2-GFP yeast inconclusive, RPL19A TOR yeast 43.2[may fluoresce violet], AGP1-GFP MLPCN inconclusive
Cc1c(NS(=O)(=O)CC23CCC(CC2=O)C3(C)C)c(=O)n(-c2ccccc2)n1C (stereo not given)	MEP2-GFP yeast 205[may fluoresce violet], CIT2-GFP yeast inconclusive, AGP1-GFP MLPCN inconclusive
CCn1c(SCC(=O)OC2CCCCC2)nnc1-c1ccncc1	MEP2-GFP yeast 579.9[may fluoresce violet], CIT2-GFP yeast inconclusive, RPL19A TOR yeast 46.9[may fluoresce violet]
COc1ccc(-c2cc(C(=O)N3CCN(C(c4ccccc4)c4ccccc4)CC3)no2)cc1	MEP2-GFP yeast 201[may fluoresce violet], CIT2-GFP yeast inconclusive, RPL19A TOR yeast 41[may fluoresce violet], AGP1-GFP MLPCN inconclusive
CCOc1cc(/C=C2\C(=O)ON=C2c2ccccc2)cc(Br)c1O	none
CCOc1cc(CNc2ccc3c(c2)CCC3)ccc1OC	none
O=C(O)C1CC=CCC1C(=O)N1CCN(c2nc(-c3ccccc3Cl)c3cc(Br)ccc3n2)CC1 (stereo not given)	MEP2-GFP yeast 192[may fluoresce violet], CIT2-GFP yeast inconclusive
Cc1ccc(NC(=O)CSC2=C(C#N)C(c3ccco3)CC(=O)N2)cc1 (stereo not given)	MEP2-GFP yeast 183[may fluoresce violet], CIT2-GFP yeast inconclusive
CC12CCC(C(=O)N3CCc4ccccc43)(CC1=O)C2(C)C (stereo not given)	MEP2-GFP yeast 282[may fluoresce violet], CIT2-GFP yeast inconclusive (no result: RPL19A TOR yeast)
O=C(Cn1cnc2ccccc2c1=O)N/N=C/c1ccc(Br)cc1	none
CCn1nnc2cc(C(=O)NCC(c3ccccc3OC)N(C)C)ccc21 (stereo not given)	CIT2-GFP yeast inconclusive, RPL19A TOR yeast 46.4[may fluoresce violet], AGP1-GFP MLPCN inconclusive
COc1ccc(CCNC(=O)c2ccc(-c3ccc([N+](=O)[O-])cc3)o2)cc1OC	MEP2-GFP yeast 196.3[may fluoresce violet], CIT2-GFP yeast inconclusive, RPL19A TOR yeast 42.9[may fluoresce violet]
CCCCNC(=S)NNC(=O)c1cccnc1	none
